According to PubChem BioAssay (EPA / NIEHS):
Activity calls are given as the source filed them. The calls were made as follows: active = hit-call score of the fitted dose curve at least 0.9, where 1 is the maximum; inactive = score below 0.9.

Experiment: CEETOX_H295R_TESTO: CeeTox H295R High-throughput Steroidogenesis Assay for Testosterone (TESTO) (AID 2283457);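 as to AC50: cells exposed to chemicals for 48 h before medium collection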
Conditions: actives raise or lower the signal
Summary of the method: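 H295R human adrenal cells in DMEM/F12 with ITS+ and Nu-Serum, exposed to chemicals for 48 h. Testosterone in medium measured by MTBE extraction, reverse-phase HPLC-MS/MS; bidirectional fit versus DMSO baseline. MTT viability checked in same wells.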

SMILES	outcome	AC50
Nc1cc([N+](=O)[O-])ccc1Cl	inactive	–
O=c1cc(-c2ccccc2)oc2cc(O)cc(O)c12	–	5610 nM (active)
C=CC(C)(C)O	inactive	–
O=C(O)C[C@H](O)C[C@H](O)/C=C/c1c(C2CC2)nc2ccccc2c1-c1ccc(F)cc1	–	87.1 nM (active)
COc1cc2ncnc(Nc3cccc(Cl)c3)c2cc1OC	inactive	–
CC1(C)[C@H](C(=O)OCc2cccc(Oc3ccccc3)c2)[C@@H]1C=C(Cl)Cl	inactive	–
